Data from PubChem BioAssay (NCATS).
Values joined by “and” are separate entries in the source; they are usually repeats but may differ in a detail not shown here. Equal entries are not always repeated. Records with an inconclusive call do not appear. Active and inactive are the calls of the source. Unless noted, calls follow the shape of the dose curve; as a rule, active = well fitted curve in the direction sought with a large enough effect; inconclusive = small, poorly fitted or top-dose-only effect, or another doubt; inactive = no such curve, though single readings can be large; an effect the other way counts as inactive or inconclusive.

What was measured:
[1] = Cell Viability - MRC5 (AID 434; calls by dose curve;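 also: potency is read from the fitted curve at half-maximal effect; cells exposed to compound for 40 hours at 37 °C; potency reflects cytotoxicity seen as loss of intracellular ATP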); conditions: MRC5 lung fibroblast viability, qHTS
Method in brief: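 AC50 values come from Hill-equation fits of intracellular ATP loss, measured by CellTiter-Glo luminescence. Normal lung fibroblasts (MRC5) had 40 hr compound treatment at 37 C, normalized between DMSO and 100 uM tamoxifen.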

[2] = Cellular Toxicity (caspase-3) HepG2 (AID 654); conditions: HepG2 caspase-3 activation, luminescence; series mostly up to 92.2 µM; also: potency is read from the fitted curve at half-maximal effect;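 as to caspase-3 activation: cells exposed to compound for 16 hours before reading; 0% = DMSO alone and 100% = caspase signal from 100 µM tamoxifen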
Method in brief: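 Luminescent Caspase-Glo 3/7 readout after 16 hr compound exposure of human hepatocellular carcinoma HepG2 cells at 37 °C; qHTS concentration-response, normalized DMSO = 0%, 100 uM tamoxifen = 100%; AC50 by standard Hill equation.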

[3] = Cellular Toxicity (caspase-3) HUV-EC-C (AID 656); conditions: HUV-EC-C cells, caspase-3 activation (apoptosis); series mostly up to 92.2 µM
Method in brief: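 HUV-EC-C endothelial cells, 1000/well, were pre-incubated 5 hr at 37°C, then exposed to compounds for 16 hr at 37°C. Caspase-Glo 3/7 luminescence was read after 20 min at room temperature. AC50 came from Hill fits, normalized to DMSO and 100 uM tamoxifen.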

[4] = Cellular Toxicity (caspase-3) SHSY5Y (AID 657); conditions: SH-SY5Y caspase-3 activation; series mostly up to 91.7 µM
Method in brief: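 SH-SY5Y human neuroblastoma cells (1500/well) were treated with compounds for 16 h at 37 °C, then Caspase-Glo 3/7 luminescence was read after 1 h at room temperature. Data normalized to DMSO and 10 uM staurosporine; AC50 from Hill fits.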

[5] = Cellular Toxicity (caspase-3) BJ (AID 658); conditions: BJ fibroblasts, luminescence; Potency: caspase-3 activation; series mostly up to 91.7 µM; also: potency is read from the fitted curve at half-maximal effect
Method in brief: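 Caspase-Glo 3/7 luminescence, read 1 hr after reagent at room temperature, in normal BJ fibroblasts exposed 16 hours at 37 °C. AC50 values from Hill-equation concentration-response, scaled between DMSO basal and 10 uM staurosporine as 100%.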

[6] = Cellular Toxicity (caspase-3) MRC-5 (AID 659); conditions: MRC-5 cells, luminescence, normalized: DMSO 0%, 10 µM staurosporine 100%; series mostly up to 91.7 µM
Method in brief: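 Luminescent Caspase-Glo 3/7 read-out (1 h, room temperature) after a 16 h, 37 °C compound exposure of MRC-5 lung fibroblasts at 1500 cells/well. Concentration-response AC50 from Hill equation; 0% DMSO, 100% 10 uM staurosporine.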

[7] = Cellular Toxicity (caspase-3) Mesangial (AID 660); conditions: mesangial cells, normalized: DMSO 0%, 100 µM tamoxifen 100%; series mostly up to 91.7 µM;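 also: combined caspase 3 and 7 activity read by Caspase-Glo luminescence; cells exposed to compound for 16 h before the caspase read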
Method in brief: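 Luminescent Caspase-Glo 3/7 readout (aminoluciferin substrate cleavage, 20 min RT) after 16 h compound exposure at 37 °C of normal human mesangial cells. Signal increase normalized between DMSO basal and 100 uM tamoxifen; Hill-equation AC50.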

[8] = Cellular Toxicity (caspase-3) SK-N-SH (AID 661); conditions: SK-N-SH caspase-3 activation, qHTS, DMSO as zero, staurosporine as full; series mostly up to 91.7 µM
Method in brief: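 Luminescent Caspase-Glo 3/7 read-out after 16 hr compound exposure of SK-N-SH neuroblastoma cells at 37 °C. Signal increase normalized to DMSO (basal) and 10 uM staurosporine (100%); AC50 from Hill equation fits of qHTS concentration-response data.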

[9] = Cellular Toxicity (caspase-3) H-4-II-E (AID 663); conditions: H-4-II-E rat hepatoma; Potency: caspase-3 activation; series mostly up to 92.2 µM;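 also: cells exposed to compound for 16 hr before readout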
Method in brief: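 Caspase 3/7 activation measured by luminescent aminoluciferin substrate cleavage after 16 hr compound treatment of H-4-II-E cells in complete medium. Increase normalized between DMSO (basal) and 100 uM tamoxifen (100%); Hill-equation AC50 from concentration-response.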

[10] = Cellular Toxicity (caspase-3) Hek293 (AID 664); conditions: HEK293 caspase-3 activation, DMSO = 0%, 100 µM tamoxifen = 100%; at 92.2 µM (top of the series);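 also: cells exposed to compound for 16 h at 37 °C before readout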
Method in brief: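 Luminescent Caspase-Glo 3/7 readout (aminoluciferin release) in HEK293 cells after 16 h compound treatment, 37 °C. Normalization: DMSO = basal, 100 uM tamoxifen = 100% stimulation. Concentration-response fitted with standard Hill equation for AC50.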

[11] = Cellular Toxicity (caspase-3) N2a (AID 665); conditions: N2a cells, luminescence, normalized: DMSO 0%, 10 µM staurosporine 100%; series mostly up to 92.2 µM;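 also: compound exposure lasted 16 h at 37 °C before readout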
Method in brief: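 Luminescent Caspase-Glo 3/7 readout in N2a mouse neuroblastoma cells after 16 h compound exposure at 37 °C. Signal scaled to DMSO (basal) and 10 uM staurosporine (100%). Concentration-response fitted with Hill equation for AC50.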

[12] = Cellular Toxicity (caspase-3) Renal Proximal Tubule (AID 667); conditions: renal proximal tubule cells, primary cells freshly taken from rat; Potency: caspase-3 activation; series mostly up to 91.7 µM;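 also: cells exposed to compound for 16 hours at 37 °C before detection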
Method in brief: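 Primary rat proximal tubule cells, 1000/well, 5 h plating at 37 °C, then compound 16 h at 37 °C. Caspase-Glo 3/7 reagent, 1 h RT, luminescence. Normalized to DMSO (basal) and 10 uM staurosporine (100%); Hill-fit AC50.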

[13] = MultiTox-Fluor Cytotoxicity Assay - LYMP1-001 - Dead Cells (AID 946); conditions: LYMP1-001 lymphoblastoid cells, dead-cell protease fluorescence; series mostly up to 92.2 µM
Method in brief: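 Cytotoxicity as increased dead-cell protease fluorescence (bis-AAF-R110, 485/520 nm), read 60 min after MultiTox-Fluor reagent. Human lymphoblastoid line exposed 16 h; Hill-fitted AC50, with DMSO as 0% and 15 uM tetraoctylammonium bromide as 100%.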

[14] = MultiTox-Fluor Cytotoxicity Assay - LYMP1-003 - Live Cells (AID 962); conditions: LYMP1-003 lymphoblastoid cells, MultiTox-Fluor live-cell protease fluorescence; series mostly up to 92.2 µM;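 also: 0% = DMSO only and full loss = 92 µM tetraoctylammonium bromide; cytotoxic hits lower the live-cell protease signal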
Method in brief: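 Readout: live-cell fluorescence (Ex/Em=405/510) from GF-AFC cleavage after 60 min MultiTox-Fluor reagent at room temperature. Lymphoblastoid LYMP1-003 cells, 16 hr compound treatment, 37 C. Concentration-response fitted to standard Hill equation for AC50.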

[15] = Cell Viability - LYMP1-003 - Assay at 24 hr (AID 963); conditions: LYMP1-003 lymphoblastoid cell viability; series mostly up to 92.2 µM;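 also: plate controls were DMSO only for no effect and tetraoctylammonium bromide positive control for full effect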
Method in brief: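 CellTiter-Glo luminescence (intracellular ATP) read after 24 hr, 37 C compound exposure of 2500 LYMP1-003 human lymphoblastoid cells/well in complete medium; qHTS concentration series; AC50 via standard Hill equation.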

[16] = qHTS Assay for Identification of Small Molecule Inducers of Hypoxia Response (AID 2120; active = well fitted curve in the direction sought with a large enough effect in the signal ratio, with a control signal flat, not every such curve was filed as active; the % refers to the signal ratio; also: 0% is about no effect); conditions: hypoxia response reporter cells, beta-lactamase ratio readout; series mostly up to 104 µM
Method in brief: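 Read-out: CCF4 FRET emission ratio 460nm/530nm (excitation 405nm), converted to %Activity, with AC50 fitted across a compound titration. ME-180 cells carried an HRE-driven beta-lactamase reporter; compound exposure 17 h, 37 degrees C.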

[17] = target: Peroxisome proliferator-activated receptor alpha (Homo sapiens) (UniProt Q07869); experiment: qHTS assay for small molecule agonists of the peroxisome proliferator-activated receptor alpha (PPARalpha) signaling pathway (AID 651778); conditions: PathHunter PPARalpha complementation, chemiluminescence, 6 h; max response: active compounds read high; also: % of control where 0% means no effect
Method in brief: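 Chemiluminescence from complemented enzyme reported PPARalpha activation in cells after 6 hr of compound treatment at 37 C. The detection reagent was incubated for 60 min at room temperature, and compounds were scored as agonists.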

[18] = qHTS assay for small molecule agonists of the antioxidant response element (ARE) signaling pathway measured by Nrf2-dependant transcriptional activity - cell viability counter screen (AID 720653; active = well fitted curve in the direction sought with a large enough effect in the repeat runs; an effect the other way counts as inactive or inconclusive; also: potency is read from the fitted curve at half-maximal effect; as to max response: % is scaled to controls: 0 for no effect and ±100 for the full control effect); conditions: ARE-bla HepG2 viability, CellTiter-Glo ATP luminescence, 16 h; max response: active compounds read low
Method in brief: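 Cytotoxicity counter screen: intracellular ATP quantified by CellTiter-Glo luminescence in the same ARE-bla HepG2 plates, after 16 h compound exposure and a 2 h beta-lactamase substrate step.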

[19] = qHTS assay for cell viability of HEK293 cells (AID 743288); conditions: ATP luminescence (CellTiter-Glo), 18 h; max response: active compounds read low; also: nearly all actives have a fitted effect of over 50% in size; also: potency is read from the fitted curve at half-maximal effect; as to max response: % is scaled to controls: 0 for no effect and ±100 for the full control effect
Method in brief: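 After 18 h compound exposure at 37 C, parental HEK293 cells (2,000/well) are lysed with CellTiter-Glo and luminescence is read following 30 min at room temperature.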

[20] = qHTS assay for cell viability of the p53RE-bla HCT-116 cell line (AID 743292); conditions: p53RE-bla HCT-116 viability, ATP luminescence, 16 h; series mostly up to 95 µM; also: % is scaled to controls: 0 for no effect and ±100 for the full control effect; nearly all actives have a fitted effect of over 55% in size
Method in brief: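 Viability of compound-treated p53RE-bla HCT-116 cells is taken from ATP-dependent luciferase luminescence. Treatment lasts 16 h at 37 C after a 5 h settling period; detection follows 30 min at room temperature.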

Peroxisome proliferator-activated receptor alpha (Homo sapiens), sequence (Q07869 whole entry, looked up): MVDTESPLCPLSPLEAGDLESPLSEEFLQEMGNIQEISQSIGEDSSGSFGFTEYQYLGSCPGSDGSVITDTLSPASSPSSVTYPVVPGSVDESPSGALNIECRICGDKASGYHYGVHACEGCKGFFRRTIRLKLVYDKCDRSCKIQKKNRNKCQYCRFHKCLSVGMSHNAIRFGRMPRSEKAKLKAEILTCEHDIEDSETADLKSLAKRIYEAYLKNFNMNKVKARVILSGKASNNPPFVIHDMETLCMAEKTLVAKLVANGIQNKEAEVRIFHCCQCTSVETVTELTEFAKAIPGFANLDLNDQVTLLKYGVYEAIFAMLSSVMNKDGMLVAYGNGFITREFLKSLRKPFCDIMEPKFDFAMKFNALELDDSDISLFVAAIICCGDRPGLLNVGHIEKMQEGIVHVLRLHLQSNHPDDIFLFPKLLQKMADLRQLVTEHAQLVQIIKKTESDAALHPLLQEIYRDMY

C=CC1CO1 (centres undefined)
inactive: Potency [1] > 92 µM | Potency [2] | Potency [3] | Potency [4] | Potency [5] | outcome [6] | outcome [7] | outcome [8] | Potency [9] | caspase-3 activation [10] -0.428% | outcome [11] | Potency [12] | Potency [13] | Potency [14] | Potency [15] | Potency [16] | max response [17] 1.5% | max response [18] -12.7% | max response [19] -1.41% | Potency [20]

C[C@@H]1CC2(OC(O)[C@]3(C)O[C@H]23)O[C@H]2C[C@@]3(C)[C@@H]4CC[C@H]5C(C)(C)C(O[C@@H]6OC[C@@H](O)[C@H](O)[C@H]6O)CC[C@@]56C[C@@]46CC[C@]3(C)[C@@H]12 (some centres undefined)
active: Potency [2] 31.6 µM | Potency [5] 31.6 µM | Potency [18] 70.8 µM | Potency [19] 44.7 µM
inactive: Potency [1] > 92 µM | Potency [3] | Potency [4] | outcome [11] | Potency [13] | Potency [14] | Potency [15] | Potency [16] | max response [17] 6.75% | Potency [20]

Nc1cc([N+](=O)[O-])ccc1O
inactive: Potency [1] > 92 µM | Potency [2] | Potency [3] | Potency [4] | Potency [5] | outcome [6] | outcome [7] | outcome [8] | Potency [9] | caspase-3 activation [10] -0.467% | outcome [11] | Potency [12] | Potency [13] | Potency [14] | Potency [15] | Potency [16] | max response [17] -13.4% and -8.79% | max response [18] -7.79% and -12.9% | max response [19] 11.2% and -4.43% | Potency [20]

Oc1ccc2c(c1)OCO2
inactive: Potency [1] > 92 µM | Potency [2] | Potency [3] | Potency [4] | Potency [5] | outcome [6] | outcome [7] | outcome [8] | Potency [9] | caspase-3 activation [10] -2.85% | outcome [11] | Potency [12] | Potency [13] | Potency [14] | Potency [15] | Potency [16] | max response [17] -2.87% | max response [18] 5% | max response [19] 7.08% | Potency [20]

O=[N+]([O-])c1ccccc1Nc1ccccc1
inactive: Potency [1] > 92 µM | Potency [2] | Potency [3] | Potency [4] | Potency [5] | outcome [6] | outcome [7] | outcome [8] | Potency [9] | caspase-3 activation [10] -0.0405% | outcome [11] | Potency [12] | Potency [13] | Potency [14] | Potency [15] | Potency [16] | max response [17] -0.358% | max response [18] -2.68% | max response [19] -4.25% | Potency [20]

CC(=O)c1ccc(Cl)c(Cl)c1Cl
inactive: Potency [1] > 92 µM | Potency [2] | Potency [3] | Potency [4] | Potency [5] | outcome [6] | outcome [7] | outcome [8] | Potency [9] | caspase-3 activation [10] 0.887% | outcome [11] | Potency [12] | Potency [13] | Potency [14] | Potency [15] | Potency [16] | max response [17] -0.114% | max response [18] 4.27% | max response [19] 4.03% | Potency [20]
